NIH3T3 tox – Cytotoxic Profiling in NIH 3T3 Cell Line of Diverse Libraries Using Quantitative High-Throughput Screening. NIH 3T3 viability, CellTiter-Glo ATP luminescence, 48-72 h. Potency, µM (highest dose often 96.7 µM), without a hit: at the top dose activity change, negative = cytotoxicity, usual class: inhibitors. 94,000 tested, 4.3% active; also: nearly all actives have a fitted effect of over 55% in size
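First NIH 3T3 cells are plated at 400 cells/well; next compound is pinned in; then plates incubate 48 or 72 hr at 37 °C; finally CellTiter-Glo is added and luminescence read after 10 min.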
GPT2 inhibitor – Primary qHTS assay for inhibitors of Glutamate pyruvate transaminase 2 (GPT2); Potency, µM (series often up to 57.7 µM), for the others: top-dose activity change, negative = inhibition, usual class: inhibitors; Alanine aminotransferase 2 (Homo sapiens), Q8TD30; 100,000 tested, 0.25% active; Recombinant GPT2, coupled pyruvate oxidase/HRP Amplex Red fluorescence; AID 1671188, 2021; also: nearly all actives have a fitted effect of over 60% in size
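Fluorescence of coupled pyruvate oxidase/HRP/Amplex Red system (50uM Amplex, 30 min, dark) reports pyruvate formed by GPT2. Enzyme reaction: 10ng/uL GPT2, 2mM L-alanine, 250uM a-KG, 30 min room temperature, pH 7.5; 50uM AOA control.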
HEK cytotox – Cytotoxic Profiling in HEK 293 Cell Line of Diverse Libraries Using Quantitative High-Throughput Screening | HEK 293 viability, ATP luminescence (CellTiter-Glo), 48-72 h | Potency, µM (series often up to 115 µM), for inactives: at the highest dose activity change, negative = cytotoxicity, actives largely listed as inhibitors | 94,000 tested, 6.6% active; also: nearly all actives have a fitted effect of over 60% in size
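HEK 293 cells at 250 cells/well were exposed to compounds by pintool transfer for 48 or 72 hr at 37 degree Celsius, 5% CO2. Viability was read as ATP-coupled luminescence with CellTiter-Glo after 10 min at room temperature.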
NPR1 antag – Natriuretic polypeptide receptor (hNpr1) antagonism - Primary qHTS; Potency, µM (top dose mostly 46.3 µM), for the others: at the highest dose activity change, negative = inhibition, most hits filed as inhibitors; HEK293 hNpr1 GloSensor cGMP, ANP-stimulated luminescence; AID 1347048, 2019; 76,000 tested, 1.6% active; calls by dose curve; also: nearly all actives have a fitted effect of over 60% in size
Target sequence (P16066 whole entry, looked up): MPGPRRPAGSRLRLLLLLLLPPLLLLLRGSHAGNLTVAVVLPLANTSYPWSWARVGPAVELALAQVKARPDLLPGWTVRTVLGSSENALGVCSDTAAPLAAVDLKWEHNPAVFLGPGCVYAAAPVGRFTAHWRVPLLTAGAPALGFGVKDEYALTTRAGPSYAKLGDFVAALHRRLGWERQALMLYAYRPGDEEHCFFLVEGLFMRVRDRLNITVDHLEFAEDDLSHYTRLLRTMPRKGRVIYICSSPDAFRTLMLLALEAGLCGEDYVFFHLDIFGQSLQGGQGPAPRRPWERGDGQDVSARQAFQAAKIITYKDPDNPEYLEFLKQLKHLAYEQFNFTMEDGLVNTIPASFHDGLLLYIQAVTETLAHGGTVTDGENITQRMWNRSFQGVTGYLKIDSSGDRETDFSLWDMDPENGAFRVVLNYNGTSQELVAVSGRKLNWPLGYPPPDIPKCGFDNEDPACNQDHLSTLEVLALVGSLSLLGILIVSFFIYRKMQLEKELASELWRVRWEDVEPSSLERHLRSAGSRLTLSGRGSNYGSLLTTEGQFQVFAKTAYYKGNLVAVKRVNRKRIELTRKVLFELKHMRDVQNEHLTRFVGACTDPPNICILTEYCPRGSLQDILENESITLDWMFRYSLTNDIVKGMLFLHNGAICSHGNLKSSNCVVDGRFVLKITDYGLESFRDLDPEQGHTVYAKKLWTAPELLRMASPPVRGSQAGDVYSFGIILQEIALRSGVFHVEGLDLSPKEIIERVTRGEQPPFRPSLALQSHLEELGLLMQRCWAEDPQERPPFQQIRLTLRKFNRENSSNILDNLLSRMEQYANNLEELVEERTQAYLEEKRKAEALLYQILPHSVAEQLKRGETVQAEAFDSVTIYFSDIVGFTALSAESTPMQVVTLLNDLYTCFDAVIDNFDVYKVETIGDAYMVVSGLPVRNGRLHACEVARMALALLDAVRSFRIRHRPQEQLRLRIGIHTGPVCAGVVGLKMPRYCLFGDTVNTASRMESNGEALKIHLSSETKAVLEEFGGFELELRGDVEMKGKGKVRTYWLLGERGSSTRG
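HEK293 cells stably expressing human Npr1 and cGMP GloSensor pGS-40F, loaded 2 h with 2% GloSensor reagent, given compound 30 min at room temperature. Luminescence read before and 20 min after 0.1 nM hNppA.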
Luciferase inh – Firefly luciferase inhibition profiling of diverse chemical library using quantitative high-throughput screening. Potency, µM (doses to about 115 µM), actives largely listed as inhibitors. purified P. pyralis luciferase, luminescence, biochemical. 76,000 tested, 2.5% active; also: nearly all actives have a fitted effect of over 65% in size
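Biochemical qHTS: compound (6-point titration) added to 10uM D-luciferin plus 10uM ATP in Tris acetate pH 7.5 buffer with Mg, Tween-20 and BSA, then purified enzyme at 10nM; light output imaged.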
The depositor's hits bear a star; [ ] = remark or other dose. Most compounds without a hit are left out; they make up all but 10% or so of the library. Unless noted, calls follow the shape of the dose curve; as a rule, active = well fitted curve in the direction sought with a large enough effect; inconclusive = small, poorly fitted or top-dose-only effect, or another doubt; inactive = no such curve, though single readings can be large; an effect the other way counts as inactive or inconclusive. % is scaled to controls: 0 for no effect and ±100 for the full control effect; potency is read from the fitted curve at half-maximal effect.

How did CSc1ccc(-c2cccc(C(=O)NCCNC(=O)NC(C)C)c2)cc1 do in these assays?
NIH3T3 tox: inconclusive; GPT2 inhibitor: 5.0%; HEK cytotox: inconclusive

What do the screens show for `Cc1ccc(F)cc1-n1nc(-c2c(C)nc3scc(CC(=O)N4CCOCC4)n3c2=O)cc1C`?
NIH3T3 tox: inactive; GPT2 inhibitor: inactive; HEK cytotox: inactive; NPR1 antag: 1.5%; Luciferase inh: inactive

Results for O=C(c1ccc(F)c(Cl)c1)N1CCN(c2cc(-c3cccs3)[nH]n2)CC1 ?
NIH3T3 tox: inconclusive; GPT2 inhibitor: inactive; HEK cytotox: inconclusive; NPR1 antag: -20.6%; Luciferase inh: inactive

What do the screens show for `COC(=O)[C@H](Cc1ccc(OC)cc1)NC(=O)[C@H]1CN(S(=O)(=O)c2ccccc2)CCN1C(=O)c1cccs1`?
NIH3T3 tox: inconclusive; GPT2 inhibitor: 0.5%; HEK cytotox: 79.4µM*; NPR1 antag: 3.1%; Luciferase inh: inactive

Results for Cc1ccc(-c2cccc(CN)c2)cc1Cl ?
NIH3T3 tox: 28.2µM*; GPT2 inhibitor: -1.3%[88.5 µM]; HEK cytotox: inconclusive

How did COc1ccc(CCNC(=O)c2cc3c(N4CCSCC4)nc(C)cn3n2)cc1OC do in these assays?
NIH3T3 tox: inconclusive; GPT2 inhibitor: 0.9%; HEK cytotox: inconclusive; NPR1 antag: -7.0%; Luciferase inh: inactive

Results for CN(Cc1cn(C)c2ccccc12)C1CCc2nn(CC3CC3)c(=O)n2CC1 (stereo not given) ?
NIH3T3 tox: 35.5µM*; GPT2 inhibitor: 2.8%; HEK cytotox: 31.6µM*; NPR1 antag: -2.7%; Luciferase inh: inactive

Results for COc1ccc(C(=O)N2C[C@@H](CO)[C@H](c3ccncc3)C2)c(C)c1 ?
NIH3T3 tox: -26.3%; GPT2 inhibitor: inactive; HEK cytotox: -14.8%; NPR1 antag: -3.8%; Luciferase inh: inactive

Results for COc1ccc(F)cc1-c1cccc(C(=O)NCCN[S+](=O)([O-])c2c(C)noc2C)c1 ?
NIH3T3 tox: inconclusive; GPT2 inhibitor: -10.1%; HEK cytotox: inconclusive

Results for O=C(Nc1ccccc1Cl)C1CCCN1c1nc2ncccc2o1 (stereo not given) ?
NIH3T3 tox: inconclusive; GPT2 inhibitor: -10.5%; HEK cytotox: -18.1%; NPR1 antag: -16.0%; Luciferase inh: inactive

Results for c1ccc(-c2cc(CC3(NCC4CCCCC4)COC3)no2)cc1 ?
NIH3T3 tox: inconclusive; GPT2 inhibitor: 2.8%[88.5 µM]; HEK cytotox: 100µM*; NPR1 antag: inconclusive; Luciferase inh: inactive

Results for Cc1noc2c(-c3cccnc3NCCN(C)C)cc(-c3ccccc3)nc12 ?
NIH3T3 tox: 44.7µM*; GPT2 inhibitor: -2.3%[88.5 µM]; HEK cytotox: 89.1µM*; NPR1 antag: 0.7%[70.6 µM]; Luciferase inh: inactive

How did COc1ccccc1CCn1cnc(-c2ccccc2)c1-c1cn(C)nc1C do in these assays?
NIH3T3 tox: inconclusive; GPT2 inhibitor: -4.1%; HEK cytotox: 79.4µM*; NPR1 antag: -4.6%; Luciferase inh: inactive

Results for Cc1cc(C)c(CNC(=O)c2cc(-c3ccccc3F)cc3c2OCCN3C)c(=O)[nH]1 ?
NIH3T3 tox: 50.1µM*; GPT2 inhibitor: 0.8%[88.5 µM]; HEK cytotox: 70.8µM*; NPR1 antag: -18.0%[70.6 µM]; Luciferase inh: inactive

How did COc1cccc(-c2ccccc2NC(=O)C2CCN(C/C(C)=C/c3ccccc3)CC2)c1 do in these assays?
NIH3T3 tox: inconclusive; GPT2 inhibitor: -20.6%; HEK cytotox: inconclusive; NPR1 antag: -28.1%; Luciferase inh: inactive
